Test results: PubChem BioAssay
Records with an inconclusive call do not appear. Activity calls are given as the source filed them. Unless noted, the limit is not given here; nearly all actives have AC50 up to about 26 µM.

Experiment: SU-DIPG-VI glioma cell viability, MIPE4.0 library, CellTiter-Glo luminescence, qHTS (AID 1347066; cut-off not given, nearly all actives have AC50 up to about 30 µM)
Settings: CellTiter-Glo ATP luminescence
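Also: cells exposed to compound for 48 hours before readout.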

SMILES	AC50	outcome
NC(=O)c1nnn(Cc2cc(Cl)c(C(=O)c3ccc(Cl)cc3)c(Cl)c2)c1N	18.7 µM (active)	
O=C(Nc1cccc(Br)c1)c1cccc(S(=O)(=O)N2CCCCCC2)c1		inactive
CC(C)OC(=O)CCC/C=C\C[C@@H]1[C@@H](/C=C/[C@@H](O)COc2cccc(C(F)(F)F)c2)[C@H](O)C[C@@H]1O	23.5 µM (active)	
CC(C)C(=O)Nc1ncc(-c2cc(C(F)F)nn2-c2c(Cl)cccc2Cl)s1		inactive
FC(F)(F)c1ccc(Nc2nc3ccc(Oc4ccnc(-c5ncc(C(F)(F)F)[nH]5)c4)cc3[nH]2)cc1	20.9 µM (active)	
NC(=O)c1ccc2nc(-c3ccc(Oc4ccc(Cl)cc4)cc3)[nH]c2c1		inactive
CC1CCN(c2cc(N3CCN(C)CC3)ccc2NC(=O)c2cc(C#N)c[nH]2)CC1		inactive
CCC(=O)N[C@H]1CC[C@H](C(=O)N(C)c2ccc(-c3nc4ccccc4o3)cc2)C1		inactive

Experiment: JHH-DIPG-1 glioma cell viability, MIPE5.0 library, CellTiter-Glo luminescence, qHTS (AID 1347067)
Settings: JHH-DIPG-1 glioma viability, CellTiter-Glo ATP luminescence

SMILES	outcome	AC50
COc1ccc2c(c1)C(c1ccc(F)cc1)=C(CN1CCCC1)CO2	inactive	
C[C@H]1CC2[C@@H]3CCC4=CC(=O)C=C[C@]4(C)[C@@]3(F)[C@@H](O)C[C@]2(C)[C@@]1(O)C(=O)CO (some centres not stated)	inactive	
Cn1cc(-c2cnn3c(N)c(Br)c(C4CCCNC4)nc23)cn1 (configuration not stated)	inactive	
CC/C(=C(/c1ccc(/C=C/C(=O)O)cc1)c1ccc2[nH]ncc2c1)c1ccc(F)cc1Cl		26.3 µM (active)
C#CCC(Cc1cnc2nc(N)nc(N)c2n1)c1ccc(C(=O)N[C@@H](CCC(=O)O)C(=O)O)cc1 (some centres not stated)	inactive	
CC1Cc2ccccc2N1C(=O)Cc1nc(N2CCOCC2)cc(=O)[nH]1 (configuration not stated)	inactive	
CCN1/C(=C/C(C)=O)Sc2ccc(OC)cc21	inactive	
CC(C)C[C@H](NC(=O)[C@H](Cc1ccccc1)NC(=O)OCc1ccccc1)C(=O)C=O	inactive	
Nc1nc(F)nc2c1ncn2C1OC(COP(=O)(O)O)C(O)C1O (configuration not stated)	inactive	
COCC(=O)NC/C=C/c1ccc2ncnc(Nc3ccc(Oc4ccc(C)nc4)c(C)c3)c2c1	inactive	
Cc1csc(NC(=O)c2sc3nc4c(c(C(F)(F)F)c3c2N)CCC4)n1	inactive	
Cc1cccc(/C=N/Nc2cc(N3CCOCC3)nc(OCCc3ccccn3)n2)c1	inactive	
CS(=O)(=O)c1ccc(-c2cnc(NCc3ccco3)n3cnnc23)cc1		20.9 µM (active)
COCCOc1ccc(N2CCN(CCn3ncc4c3nc(N)n3nc(-c5ccco5)nc43)CC2)cc1	inactive	
Cc1ccc2cc(-c3c(C)ccc(C(=O)c4c(-c5ccccc5)n(C)n(-c5ccccc5)c4=O)c3N)ccc2n1	inactive	
OCCC#Cc1nc(-c2ccc(F)cc2)c(-c2ccncc2)n1CCCc1ccccc1		26.3 µM (active)
COC1CC(C(=O)c2ccc3c(N)ncc(-c4ccc(-c5cnn(C)c5)cc4)c3n2)C1 (configuration not stated)	inactive	
CC(=O)O/N=C1\C(=O)N(Cc2cc(Cl)ccc2Cl)c2ccc(Cl)cc21		23.5 µM (active)
N#CN1CCC[C@@H](n2nc(-c3ccc(Oc4ccc(F)cc4F)cc3)c(C(N)=O)c2N)C1	inactive	
CCNC(=O)Nc1ncc(-c2cc(-c3c(C)cc(OC)cc3C)nc(-c3cnccn3)n2)s1	inactive	
COc1cc2nccc(Oc3ccc(NC(=O)c4cn(C(C)C)c(=O)n(-c5ccc(F)cc5)c4=O)cc3F)c2cc1OC	inactive	
O=C(Nc1cccnc1)c1cc(-c2ccnc(F)c2)ccc1OCc1ccccc1		18.6 µM (active)
Cn1cc(-c2ccc(-c3cncc(Cl)c3N3CCC4(CCNC4=O)CC3)cc2)cn1	inactive	
CCC(=O)N[C@H]1CC[C@H](C(=O)N(C)c2ccc(-c3nc4ccccc4o3)cc2)C1	inactive	
